Laboratory results reported in PubChem BioAssay.
The source made the active and inactive calls. Unless noted, no rule for the calls is given here.

Tests used:
[1] = compounds binding Alexa647 anti-His antibody – biochemical, small-molecule microarray, 635 nm fluorescence, artefact control for SMM control protein annotation, primary screen (AID 1128); conditions: higher = more signal;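 also: score merges feature fluorescence with signal-to-noise for each printed compound spot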
[2] = test system: Human papillomavirus type 1a E7 protein (residues 1-88); assay: HPV1a E7 small-molecule binders, primary screen, biochemical, small-molecule microarray, residues 1-88, 635 nm (AID 1129); conditions: small-molecule microarray binding, fluorescence 635 nm; higher = more signal
[3] = biological target: Focal adhesion kinase 1 (Homo sapiens) (UniProt Q05397); assay: PTK2 protein binding on printed compound slides – biochemical, small-molecule microarray, 635/667 nm fluorescence, BSA, DTT, primary screen (AID 1130); conditions: 635 nm fluorescence, higher = more signal;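 also: composite of spot emission at 667 nm and signal to noise over triplicate slides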
[4] = test system: Fibrinogen (Alexa647-labelled); assay: Alexa647-fibrinogen binding to printed small molecules – biochemical, small-molecule microarray, 635/667 nm fluorescence, artefact control for SMM control-protein annotation, profiling panel (AID 1131); conditions: fibrinogen-A647 binding fluorescence, higher = more signal;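 also: z-score merges 667 nm fluorescence with per-spot signal-to-noise over triplicate slides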
[5] = biological target: Follistatin (Homo sapiens) (UniProt P19883); assay: FST protein binding to printed compounds – biochemical, small-molecule microarray, 635/667 nm fluorescence, primary screen (AID 1132); conditions: 635 nm fluorescence, higher = more signal
[6] = biological target: Fibroblast growth factor 2 (Homo sapiens) (UniProt P09038); assay: basic fibroblast growth factor binding to printed compounds – biochemical, small-molecule microarray, 635/667 nm fluorescence, primary screen (AID 1133); conditions: FGF2, fluorescence 635/667, higher = more signal
[7] = JC-1 mitochondrial potential readout, lung cancer cells – cell-based, A549, JC-1 fluorescence, basal, 24 h, 100 nL, profiling panel (AID 1138); conditions: higher = more signal;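 also: A549 lung adenocarcinoma cells under basal conditions with no added stimulus; test concentration not given here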
Lefty1 = Lefty1 protein binding to printed compounds – biochemical, small-molecule microarray, 635/667 nm fluorescence, primary screen (AID 1139); conditions: fluorescence 635/667, higher = more signal
[8] = test system: wheat germ agglutinin (Triticum aestivum), Alexa647-labelled; assay: Alexa647-WGA lectin binding to printed small molecules – biochemical, small-molecule microarray, 635/667 nm fluorescence, artefact control for SMM control-protein annotation, profiling panel (AID 1140); conditions: WGA-A647 binding, 635 nm fluorescence, higher = more signal;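 also: score merges 667 nm feature emission with signal to noise over triplicate slides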
[9] = biological target: Luciferin 4-monooxygenase (Photinus pyralis) (UniProt P08659); assay: inhibition of purified Photinus pyralis luciferase – biochemical, luminescence, purified enzyme, 2006 set, primary screen (AID 1141); conditions: purified firefly luciferase, SteadyGlo luminescence, 30 min; higher = more signal, called active from +8 up or from −8 down;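 also: cell-free assay with purified firefly luciferase at 100 ng per well in PBS; test concentration not given here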
[10] = test system: Wnt5a (protein binding on small-molecule microarray); assay: small molecules binding Wnt5a protein – biophysical, small-molecule microarray, 635/667 nm fluorescence, primary screen (AID 1142); conditions: 635 nm fluorescence, higher = more signal;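 also: fluorescence read at 667 nm with signal to noise per printed feature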
[11] = ATP-based viability of Huh7 replicon cells – cell-based, CellTiter-Glo luminescence, basal, 48 h, cytotoxicity control for HCV replication inhibitor project, primary screen (AID 1143); conditions: higher = more signal, called active from +8 up or from −8 down;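 also: Huh7 hepatoma cells carrying a hepatitis C replication reporter with no stimulus; test concentration not given here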
[12] = Pseudomonas biofilm growth suppression – PAO1 strain, BacTiter-Glo luminescence, LB-PBS, primary screen (AID 1144); conditions: P. aeruginosa PAO1 biofilm, 12 h, higher = more signal
[13] = basal CRE-LacZ reporter activity in PC12 – cell-based, unstimulated, primary screen (AID 1145); conditions: no forskolin, luminescence, 4.5 h, higher = more signal, called active from +8 up or from −8 down
[14] = forskolin-driven CRE-LacZ activity in PC12 – cell-based, CRE-LacZ reporter, forskolin-stimulated, primary screen (AID 1146); conditions: luminescence, 4.5 h, higher = more signal, called active from +8 up or from −8 down;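 also: PC12 cells with 6xCRE LacZ reporter stimulated by forskolin 10 µM; beta-galactosidase reporter signal reflecting CREB driven transcription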
[15] = biological target: Streptavidin (Streptomyces avidinii) (UniProt P22629); assay: compounds binding control protein streptavidin – biophysical, small-molecule microarray, 635/667 nm fluorescence, artefact control for SMM compound annotation, primary screen (AID 1147); conditions: higher = more signal;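 also: signal reflects streptavidin binding to arrayed compounds as a control protein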
[16] = probe aInhba binding on compound microarray – biochemical, small-molecule microarray, 635/667 nm fluorescence, primary screen (AID 1148); conditions: higher = more signal;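 also: score merges 667nm spot fluorescence with signal-to-noise for antibody binding to printed compounds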
Torsin-1A (Homo sapiens) [17] = biological target: Torsin-1A (Homo sapiens) (UniProt O14656); assay: TOR1A wild-type binding on microarray – cell lysate, small-molecule microarray, lysate, 635/667 nm, primary screen (AID 1149); conditions: COS7 hTOR1A-WT lysate, 635 nm fluorescence, higher = more signal
Torsin-1A (Homo sapiens) [18] = biological target: Torsin-1A (Homo sapiens) (UniProt O14656); assay: torsin A mutant lysate binding on microarrays – cell lysate, small-molecule microarray, COS7 lysate, 635/667 nm fluorescence, primary screen (AID 1150); conditions: COS7 hTOR1A mutant lysate, 635 nm fluorescence, higher = more signal;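 also: score pools 667 nm emission and signal to noise measuring lysate protein binding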
[19] = test system: Sonic hedgehog protein (Shh); assay: Sonic hedgehog microarray binding compounds – biochemical, small-molecule microarray, 635/667 nm fluorescence, primary screen (AID 1151); conditions: 635 nm fluorescence, higher = more signal;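 also: Shh protein binding to compounds spotted on small-molecule microarray slides; score combines spot fluorescence intensity with signal-to-noise across triplicate slides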

Chain of Streptavidin (Streptomyces avidinii) (P22629 whole entry, looked up): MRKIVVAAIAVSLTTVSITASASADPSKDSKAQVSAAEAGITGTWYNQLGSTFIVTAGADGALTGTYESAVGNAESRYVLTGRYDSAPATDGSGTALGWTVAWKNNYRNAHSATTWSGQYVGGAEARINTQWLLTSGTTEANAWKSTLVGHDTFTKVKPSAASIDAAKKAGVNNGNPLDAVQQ
Chain of Focal adhesion kinase 1 (Homo sapiens) (Q05397 whole entry, looked up): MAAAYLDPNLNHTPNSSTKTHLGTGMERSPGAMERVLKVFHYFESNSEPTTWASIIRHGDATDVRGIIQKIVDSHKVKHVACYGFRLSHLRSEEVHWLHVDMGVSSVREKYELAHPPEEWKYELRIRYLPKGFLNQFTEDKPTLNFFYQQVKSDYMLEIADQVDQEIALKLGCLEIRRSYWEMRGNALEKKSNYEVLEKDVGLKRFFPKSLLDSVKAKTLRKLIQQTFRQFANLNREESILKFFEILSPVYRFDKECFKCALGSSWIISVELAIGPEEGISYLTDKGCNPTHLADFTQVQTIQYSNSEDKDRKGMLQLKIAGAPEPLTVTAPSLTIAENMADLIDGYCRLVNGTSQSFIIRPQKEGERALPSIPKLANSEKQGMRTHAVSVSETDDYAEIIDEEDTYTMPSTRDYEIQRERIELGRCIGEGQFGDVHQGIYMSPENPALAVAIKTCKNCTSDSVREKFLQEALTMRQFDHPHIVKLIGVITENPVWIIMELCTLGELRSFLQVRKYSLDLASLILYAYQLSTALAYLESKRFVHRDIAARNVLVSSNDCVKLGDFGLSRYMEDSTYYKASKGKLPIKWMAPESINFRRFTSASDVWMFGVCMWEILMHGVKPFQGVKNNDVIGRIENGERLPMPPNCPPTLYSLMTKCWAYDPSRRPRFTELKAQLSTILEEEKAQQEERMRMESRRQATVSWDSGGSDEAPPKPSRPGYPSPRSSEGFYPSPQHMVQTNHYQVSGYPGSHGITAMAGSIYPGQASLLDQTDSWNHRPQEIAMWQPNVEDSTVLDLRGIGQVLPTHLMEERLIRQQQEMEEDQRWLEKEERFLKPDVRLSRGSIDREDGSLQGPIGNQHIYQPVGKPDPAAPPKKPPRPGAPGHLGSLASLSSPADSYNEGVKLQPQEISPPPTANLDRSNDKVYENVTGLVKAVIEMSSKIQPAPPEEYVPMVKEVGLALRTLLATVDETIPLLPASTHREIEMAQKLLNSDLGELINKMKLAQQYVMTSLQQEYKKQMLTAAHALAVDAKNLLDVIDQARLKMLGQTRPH
Chain of Torsin-1A (Homo sapiens) (O14656 whole entry, looked up): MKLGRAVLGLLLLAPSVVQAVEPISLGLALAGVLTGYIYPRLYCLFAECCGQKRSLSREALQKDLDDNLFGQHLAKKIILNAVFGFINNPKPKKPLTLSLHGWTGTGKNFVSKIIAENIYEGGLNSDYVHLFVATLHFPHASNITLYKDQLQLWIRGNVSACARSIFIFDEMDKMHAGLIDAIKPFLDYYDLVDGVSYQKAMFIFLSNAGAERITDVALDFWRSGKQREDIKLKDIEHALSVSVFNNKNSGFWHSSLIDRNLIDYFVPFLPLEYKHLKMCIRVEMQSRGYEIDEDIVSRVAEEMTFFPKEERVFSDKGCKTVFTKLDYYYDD
Chain of Luciferin 4-monooxygenase (Photinus pyralis) (P08659 whole entry, looked up): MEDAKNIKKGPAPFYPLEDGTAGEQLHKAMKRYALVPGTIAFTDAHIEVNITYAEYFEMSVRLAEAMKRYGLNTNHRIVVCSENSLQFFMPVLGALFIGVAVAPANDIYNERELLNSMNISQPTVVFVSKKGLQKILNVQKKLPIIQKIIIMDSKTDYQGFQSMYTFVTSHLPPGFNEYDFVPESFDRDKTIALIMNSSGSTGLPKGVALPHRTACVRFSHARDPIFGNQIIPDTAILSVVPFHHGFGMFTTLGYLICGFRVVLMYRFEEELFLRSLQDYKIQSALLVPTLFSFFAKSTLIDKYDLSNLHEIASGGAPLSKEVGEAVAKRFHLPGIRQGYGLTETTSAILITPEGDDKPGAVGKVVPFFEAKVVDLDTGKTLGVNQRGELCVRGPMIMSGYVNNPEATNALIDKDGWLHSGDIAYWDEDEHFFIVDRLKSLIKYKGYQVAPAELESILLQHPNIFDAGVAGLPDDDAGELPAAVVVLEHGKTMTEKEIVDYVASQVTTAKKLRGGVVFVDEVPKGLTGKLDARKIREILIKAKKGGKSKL
Chain of Fibroblast growth factor 2 (Homo sapiens) (P09038 whole entry, looked up): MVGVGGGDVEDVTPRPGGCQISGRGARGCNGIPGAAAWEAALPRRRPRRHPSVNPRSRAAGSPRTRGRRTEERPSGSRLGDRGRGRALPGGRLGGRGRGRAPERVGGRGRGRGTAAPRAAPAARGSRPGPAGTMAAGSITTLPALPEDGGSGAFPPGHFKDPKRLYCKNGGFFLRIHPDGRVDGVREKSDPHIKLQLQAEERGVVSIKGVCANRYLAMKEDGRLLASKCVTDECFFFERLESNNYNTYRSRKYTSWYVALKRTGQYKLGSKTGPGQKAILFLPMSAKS
Chain of Follistatin (Homo sapiens) (P19883 whole entry, looked up): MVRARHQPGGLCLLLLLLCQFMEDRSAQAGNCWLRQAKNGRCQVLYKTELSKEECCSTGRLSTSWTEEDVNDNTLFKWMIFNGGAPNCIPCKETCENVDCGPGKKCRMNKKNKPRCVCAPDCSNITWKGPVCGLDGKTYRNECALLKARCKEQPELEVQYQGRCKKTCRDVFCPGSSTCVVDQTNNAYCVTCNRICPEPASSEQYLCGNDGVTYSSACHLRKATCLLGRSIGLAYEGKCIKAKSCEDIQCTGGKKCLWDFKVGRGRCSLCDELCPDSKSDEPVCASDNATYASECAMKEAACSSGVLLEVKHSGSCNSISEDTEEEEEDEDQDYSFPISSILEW

| SMILES | composite z-score [1] | composite z-score [2] | composite z-score [3] | composite z-score [4] | composite z-score [5] | composite z-score [6] | z-score [7] | composite z-score (Lefty1) | composite z-score [8] | z-score [9] | composite z-score [10] | z-score [11] | z-score [12] | z-score [13] | z-score [14] | composite z-score [15] | composite z-score [16] | composite z-score (Torsin-1A (Homo sapiens) [17]) | composite z-score (Torsin-1A (Homo sapiens) [18]) | composite z-score [19] |
| --- | --- | --- | --- | --- | --- | --- | --- | --- | --- | --- | --- | --- | --- | --- | --- | --- | --- | --- | --- | --- |
| COCCn1c(C(=O)N(C)C)cc2c1C[C@H]1CN(C(=O)c3ccccc3)[C@@](Cc3ccc(F)cc3)(C(=O)OC)[C@@H]21 | 2.3 | 1.1 | 0.169 | 0.485 | 0.134 | -0.158 | 0.33 | -0.0481 | 1.11 | -0.663 (inactive) | 0.304 | -0.394 (inactive) | -0.191 (inactive) | -0.947 (inactive) | -0.578 (inactive) | 0.45 | -0.12 | 0.249 | 0.0952 | -0.0212 |
| COc1cc2c(cc1O)C(c1ccc(CN3CCCC3)cc1)N(Cc1sc3ccccc3c1Cl)CC2 (stereo not given) | 0.423 | -0.18 | 0.0344 | 0.455 | 1.03 | 1.17 | -0.763 | 0.501 | 0.421 | 1.14 (inactive) | 0.0746 | -3.63 (inactive) | -0.0323 (inactive) | 0.416 (inactive) | 0.821 (inactive) | 0.706 | -0.292 | 0.834 | 0.309 | 0.436 |
| CCCCCCCCCCC(O)C1C=CC2C(=O)N(c3ccccc3)C(=O)C2N1Nc1ccc([N+](=O)[O-])cc1 (stereo not given) | 0.774 | 1.22 | 0.525 | 0.992 | 0.8 | 0.378 | 2.09 | 0.371 | 0.56 | 1.86 (inactive) | 0.207 | -2.71 (inactive) | -0.214 (inactive) | 0.285 (inactive) | 0.925 (inactive) | 0.811 | -0.0059 | 0.0415 | 0.227 | 0.358 |
| CCOC(=O)C=Cc1cccc(OC)c1O | 0.447 | -0.311 | -0.227 | 0.102 | -0.248 | -1.13 | -1.37 | -0.679 | 0.859 | -17.6 (active) | -0.811 | -4.11 (inactive) | 1.91 (inactive) | 0.182 (inactive) | -0.791 (inactive) | -0.432 | -0.13 | -0.146 | 0.141 | -0.8 |
| CC(C)C[C@@H]1NC(=O)[C@@H]2C[C@H](C(=O)NCCCCN(C)C)[C@H](c3ccc(O)cc3)N2C1=O | 2.74 | -0.494 | -0.462 | -0.838 | -0.21 | -0.0947 | -0.273 | -0.477 | -0.153 | 0.36 (inactive) | -0.341 | 0.446 (inactive) | -0.0311 (inactive) | -0.532 (inactive) | -0.0914 (inactive) | -0.466 | -0.0624 | 0.0266 | -0.271 | 0.273 |
| [N-]=[N+]=NCc1ccccc1[C@@H]1OC(c2ccc(OCCCO)cc2)=N[C@]1(Cc1ccccc1)C(=O)O | 1.25 | 0.445 | 1.4 | 0.635 | 0.592 | 0.0221 | 1.36 | -0.548 | 0.536 | -1.44 (inactive) | -0.198 | -0.354 (inactive) | -0.608 (inactive) | 1.19 (inactive) | -0.707 (inactive) | 0.728 | -0.016 | 0.497 | 0.786 | -0.934 |
| C/C=C/[C@H](CCn1cc([C@H](O)c2ccccc2)nn1)[Si](C)(C)c1ccc(OC)cc1 | 0.382 | -0.559 | -0.3 | -1.17 | -0.735 | -0.997 | 0.45 | -0.781 | -0.777 | 0.173 (inactive) | -0.582 | -1 (inactive) | 0.303 (inactive) | -0.272 (inactive) | 0.0712 (inactive) | -0.832 | -0.263 | 0.0596 | -0.57 | -0.478 |
| C=CCCN(CC#C[C@H]1Oc2ccccc2S(=O)(=O)N2CCC[C@@H]12)S(=O)(=O)c1ccc(C)cc1 | 0.881 | 0.136 | 0.172 | -0.348 | 0.546 | 1.22 | 0.957 | 0.317 | -0.0231 | -0.291 (inactive) | 0.264 | -1.57 (inactive) | 0.592 (inactive) | 0.761 (inactive) | 3.31 (inactive) | -0.198 | -0.0471 | 0.554 | -0.109 | 0.624 |
| C=CCC(OC(C)=O)[C@@H]1[C@@H](N(Cc2cc3ccccc3o2)C(=O)c2cccc3ccccc23)c2cc(OCCCO)ccc2N1C(=O)Cc1ccc(OC)cc1 (stereo not given in full) | 0.305 | -0.328 | -0.109 | 0.412 | 1.02 | 0.78 | -0.529 | 0.339 | 0.637 | 0.48 (inactive) | 0.235 | -1.1 (inactive) | 0.0686 (inactive) | 0.279 (inactive) | 0.496 (inactive) | -0.0552 | -0.0804 | 0.175 | 0.138 | 1.16 |
| CCCCN1CC=CC23O[C@@H]4C=CCCOC(=O)C4[C@H]2C(=O)N(CCCO)[C@@H]3C1=O (stereo not given in full) | -1.31 | -1.79 | -0.274 | -1.42 | 0.274 | -0.469 | -1.13 | -0.439 | -1.45 | -0.11 (inactive) | -0.148 | -2.05 (inactive) | -1.19 (inactive) | -0.484 (inactive) | 0.46 (inactive) | -0.614 | -0.176 | -0.387 | -0.954 | -0.278 |
